# From PubChem BioAssay AID720518 (National Center for Advancing Translational Sciences (NCATS), 2013)
# Results filed as inconclusive are left out. Calls of active or inactive are those of the source. Calls follow the shape of the full dose curve.
# Test: qHTS for Inhibitors of Cell Surface uPA Generation: Wild-type Protective Antigen (WT-PrAg) Counterscreen for Cherry-picked Compounds; as to activity (protection): 0% is about no effect
# Details: cells, WT protective antigen toxicity counterscreen; series mostly up to 115 µM; activity (protection): at the top concentration
# Potency is read from the fitted curve at half-maximal effect.
Compound,activity (protection),Potency
O=c1[nH]c(=O)n(-c2ccc(Cl)cc2)c(O)c1C=Nc1ccc(S(=O)(=O)Nc2nccs2)cc1,-0.0765% (inactive),–
CCC(C)Nc1cc(C)nc2ncnn12 (stereo not given),-0.604% (inactive),–
CC(=O)n1cc(/C=N/NC(=O)c2ccc([N+](=O)[O-])cc2)c2ccccc21,-1.78% (inactive),–
O=[N+]([O-])c1ccc(C[n+]2cccc(O)c2)cc1,-1.12% (inactive),–
CCOc1ccc(NS(=O)(=O)c2coc(C(N)=O)c2)cc1,-0.713% (inactive),–
O=C(c1cccc(F)c1)N1CCN(Cc2cccc(Br)c2)CC1,-1.52% (inactive),–
Cc1ccc(NS(=O)(=O)c2c(C)nc3sccn3c2=O)c(C)c1,-0.69% (inactive),–
Cc1cc(C)n(CCCNC(=O)c2ccc(C)o2)n1,-1.36% (inactive),–
COc1ccc(C(=O)CC2(C(=O)O)CCCCC2)cc1,-0.719% (inactive),–
COc1ccc(CN2CCN(Cc3ccc(C(F)(F)F)cc3)CC2)cc1,-1.82% (inactive),–
Cc1cccc(NC(=O)C2CCCN(S(=O)(=O)c3cccc4cccnc34)C2)c1 (stereo not given),-1.51% (inactive),–
O=C(COc1ccccc1F)NCC(c1ccc(F)cc1)N1CCOCC1 (stereo not given),-0.0642% (inactive),–
CCc1nccn1CCC(=O)N1CCc2c([nH]c3ccccc23)C1CC(C)C (stereo not given),-0.387% (inactive),–
COCc1c(C(=O)Nc2nc(C)cs2)oc2ccccc12,-2.04% (inactive),–
COc1ccc(-c2cc3nc(C)cc(-c4ccc(OC)cc4)n3n2)cc1,-1.24% (inactive),–
O=C(CCCOc1ccc(Cl)cc1Cl)NCc1ccncc1,0.418% (inactive),–
CS(=O)(=O)Nc1cccc(C2=NN(S(=O)(=O)c3ccccc3)C(c3ccco3)C2)c1 (stereo not given),-0.967% (inactive),–
CCC(C)Sc1nnc(NS(=O)(=O)Cc2ccccc2)s1 (stereo not given),-1.55% (inactive),–
COCc1cc(C)nc2sc(C(=O)Nc3nccs3)c(N)c12,-0.434% (inactive),–
COc1ccc(C(=O)c2sc(Nc3ccccc3)nc2N)cc1,5.73% (inactive),–

Compound,activity (protection),Potency
CCOC(=O)CC(=O)CSc1nc2c(C)c(C)ccc2cc1C,1.07% (inactive),–
Cc1ccc(C(=O)COc2cc(O)c3c(=O)cc(-c4ccccc4)oc3c2)cc1,-0.241% (inactive),–
COc1ccccc1NC(=O)Cn1nnc(-c2ccccc2NC(=O)c2cc3ccccc3oc2=O)n1,-0.855% (inactive),–
COCCOC(=O)C1=C(C)NC(=O)NC1c1cccc2ccccc12 (stereo not given),1.46% (inactive),–
Cc1ccc(NC(=O)c2ccc(=O)[nH]n2)cc1S(=O)(=O)Nc1ccccc1Cl,1.01% (inactive),–
Cc1c(NC(=O)C(C)OC(=O)CCC2CCCC2)c(=O)n(-c2ccccc2)n1C (stereo not given),0.713% (inactive),–
Cn1cccc1Cc1nnc(SCC(=O)Nc2ccc3c(c2)OCCO3)n1-c1ccc(F)cc1,-1.41% (inactive),–
CC1Cc2nc(SCC(=O)Nc3ccc4c(c3)OCO4)n(-c3ccc(F)cc3)c(=O)c2S1 (stereo not given),-0.181% (inactive),–
CCOCCCn1c(SCC(=O)Nc2oc(C)c3c(C)n[nH]c(=O)c23)nc2ccccc2c1=O,-1.46% (inactive),–
Cc1ccc(-c2nc(CS(=O)(=O)CC(=O)NCc3cccc(F)c3)c(C)o2)cc1,0.115% (inactive),–
CCn1nc(C)c(CNC(=O)C2CCC(=O)N(CCc3ccc(OC)cc3)C2)c1C (stereo not given),-0.215% (inactive),–
COc1ccc(-c2sc3ccccc3c2C#CCO)cc1,-1.9% (inactive),–
CC1CN(C(=O)CCC(=O)NCc2ccccc2)c2ccccc2S1 (stereo not given),4.57% (inactive),–
O=C(COC(=O)/C=C/c1cccc(F)c1)Nc1ccccc1,-0.363% (inactive),–
O=C(COc1ccc(C(=S)N2CCOCC2)cc1)N1CCOCC1,0.626% (inactive),–
O=C(CCCC(=O)N(c1cccc(F)c1)C(C(=O)NC1CCCC1)c1ccc(O)cc1)Nc1ccccn1 (stereo not given),-1.3% (inactive),–
OCC[C@@H]1C[C@H](O)[C@@H](O)[C@]2(OCCc3ccccc32)O1,-0.757% (inactive),–
CC1(C)CC2(CC(c3ccccc3)Oc3cc(O)ccc32)NC(=S)N1 (stereo not given),-0.912% (inactive),–
Cc1ccc2c(c1)N(CC(=O)NCCCc1ccccc1)C(=O)c1cccnc1O2,2.62% (inactive),–
S=C(Nc1ccccc1Cl)N1CCCC(c2ccccc2)=N1,–,16.5 µM (active)
